Compound activity deposited in PubChem by Paczesny and Yang Labs, IUPUI and University of Michigan.
The sample as a whole holds a higher share of hits than the screen did.
ST2 IL33 inh = inhibitors of human ST2 (IL1RL1) binding to IL-33, primary screen, biochemical, AlphaLISA; Interleukin-1 receptor-like 1 (Homo sapiens), Q01638; AlphaLISA ST2-Fc/biotin-IL-33 interaction, 1 h; inhibition, % for hits at 17 µM; 78,000 compounds, 2.3% hits; AID 1259354, 2018; in the data active = inhibition above about 30%
Target sequence (Q01638 whole entry, looked up): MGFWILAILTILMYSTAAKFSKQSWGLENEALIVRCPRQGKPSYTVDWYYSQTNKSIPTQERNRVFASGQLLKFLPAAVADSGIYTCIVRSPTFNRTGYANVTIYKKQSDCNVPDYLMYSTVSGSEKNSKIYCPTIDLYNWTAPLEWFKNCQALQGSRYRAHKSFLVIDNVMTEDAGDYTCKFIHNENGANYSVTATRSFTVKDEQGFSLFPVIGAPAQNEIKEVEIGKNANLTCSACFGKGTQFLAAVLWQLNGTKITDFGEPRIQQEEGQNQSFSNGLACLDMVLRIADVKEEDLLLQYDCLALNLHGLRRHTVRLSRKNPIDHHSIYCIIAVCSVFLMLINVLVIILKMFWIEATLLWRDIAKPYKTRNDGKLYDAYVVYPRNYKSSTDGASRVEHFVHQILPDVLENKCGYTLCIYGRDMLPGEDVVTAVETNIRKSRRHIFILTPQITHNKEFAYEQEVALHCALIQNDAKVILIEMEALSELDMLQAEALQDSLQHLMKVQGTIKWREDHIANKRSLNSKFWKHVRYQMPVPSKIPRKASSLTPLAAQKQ
* = called active by the depositor; i = inactive; ! = not active in a repeat.

SMILES | ST2 IL33 inh
Cc1ccccc1-c1nc2cc(NC(=O)CC(C)C)ccc2o1 | i
N#Cc1c(N=CN2CCCCC2)sc2c1CCCCC2 | 35%*
CCOc1ccc(-c2nc3cc(N=Cc4cc([N+](=O)[O-])ccc4O)ccc3o2)cc1 | i
O=C1c2ccccc2-c2n[nH]c3cccc1c23 | i
CC1CC2c3cccc(C(=O)O)c3C(=O)N2c2ccc(F)cc21 (stereo not given) | 32%*
Cc1ccc(CNCc2cccnc2N2CCCC(O)C2)o1 (stereo not given) | i
COc1ccccc1NC1=CC(=NS(=O)(=O)c2ccc(F)cc2)c2ccccc2C1=O | 95%*
COc1cc(/C=C2\SC(N3CCCCC3)=NC2=O)cc(OC)c1OC | i
COc1ccc(Nc2ncnc(N)c2[N+](=O)[O-])c(OC)c1 | i
COc1cc(/C=C2/NC(=O)NC2=O)c(Br)c(Br)c1O | i
COc1ccc(/C=C2\N=C(c3ccccc3Br)OC2=O)c(OC)c1OC | i
O=C(/C=C/c1ccc(-c2ccc([N+](=O)[O-])cc2Cl)o1)c1ccco1 | i
CS(=O)(=O)c1ccc(CN2C[C@H](O)C[C@H]2c2nc(-c3ccc(OC(F)(F)F)cc3)no2)cc1 | 32%*
CC1=CC(C)(C)N(C(=O)C(C)N2C(=O)c3ccccc3C2=O)c2cc(C)c(C)cc21 (stereo not given) | i
COc1cccc2c1OCC(C(=O)N1C[C@@H]3[C@@H]4CC[C@@H](C4)[C@@H]3C1)C2 (stereo not given in full) | i
O=[N+]([O-])c1cccc(N=Cc2nc(-c3ccccc3)oc2O)c1 | i
CCN(CC)c1ccc(C2C(C#N)=C(N)Oc3n[nH]c(C)c32)cc1 (stereo not given) | i
Cc1ccccc1NC(=O)c1cnc2n(c1=O)CCS2 | i
Brc1ccc(-c2ncnn2-c2ccc(Br)nc2)cc1 | i
CC(C)CC(C(=O)Nc1cccc(C(F)(F)F)c1)N1C(=O)c2ccccc2C1=O (stereo not given) | i
O=c1cc(-c2ccccc2)c2ccc(O)cc2o1 | i
CCC(=O)OCCNc1cc(C)c2noc3c2c1C(=O)c1ccccc1-3 | 33%*
COc1ccc(C(=O)N[C@H]2C[C@@H](c3nc(-c4ccc(OC(F)(F)F)cc4)no3)N(C)C2)cc1 | i
Nc1c2c(nc3c1CCC3)CCCC2 (tested in a mixture with another compound) | i
CCOc1ccccc1N1CCN(Cc2ccc(OC)cc2OC)CC1 | i
SMILES | ST2 IL33 inh
COc1ccc(C2=NN3C(C2)c2ccccc2OC3c2ccco2)cc1 (stereo not given) | i
O=c1/c(=C/c2ccncc2)sc2n1CN(c1ccc3c(c1)OCO3)CN=2 | i
Cn1c(=O)c2c(nc(NCCCO)n2Cc2cccc3ccccc23)n(C)c1=O | i
O=C(NCc1ccc2c(c1)OCO2)c1cc(=O)[nH]c2ccc(S(=O)(=O)N3CCCC3)cc12 | i
CCC(C)N(C(=O)C1CCCO1)C(C)CC (stereo not given) | i
CC(C)NC(=O)[C@@H](C)[C@@H]1CC[C@@]2(C)CC[C@H](NC(=O)C3CC3)[C@@H](C)[C@@H]2[C@H]1O | i
CCN(C)c1ccc(/C=C2/C(=O)N(c3ccc(Cl)c(Cl)c3)N=C2C)cc1 | 30%*
COc1cc(-c2ccc(NC(C)=O)c(OC)c2)ccc1NC(C)=O | i
CCOc1ccc(C(=O)Nc2cccc(NC(=O)C(C)C)c2)cc1[N+](=O)[O-] | i
O=C(CN(C1CCCCC1)S(=O)(=O)c1ccc(Br)cc1)NC1CC1 | i
Cc1ccc(C(=O)c2ccccc2C(=O)O)c(C)c1 | i
Cc1ccc(N2CN=C3SCC(=O)N3C2)cc1C | 37%*
CC(C)(C)c1csc(NC(=O)c2ccc(S(=O)(=O)N3CCOCC3)cc2)n1 | i
Cc1ccccc1-c1cccc(C(=O)N2CC3(CCNCC3)CC2C(=O)O)c1 (stereo not given) | i
Cc1ccc(/C=C2/SC(N3CCC(C)CC3)=NC2=O)o1 | 30%*
COc1ccc(/C=c2\sc3nc4ccccc4n3c2=O)cc1O | 50%*
C[C@H]1[C@@H]2[C@@H](O)C([C@H](C)C(=O)N(C)CCC#N)CC[C@@]2(C)CC[C@@H]1NC(=O)Nc1cccc(F)c1 (stereo not given in full) | i
Cc1ccc(C)c(NS(C)(=O)=O)c1 | i
CC(=O)c1ccc(NC(=O)c2cccc(Cl)c2)cc1 | i
CCN(Cc1ccncc1)C(=O)CC1C(=O)NCCN1Cc1cccc(C(F)(F)F)c1 (stereo not given) | i
O=C(Nc1cc([N+](=O)[O-])ccc1O)c1ccc(Br)cc1 | i
COc1cccc(OCCOc2ccc(/C=C3/C(=O)N(c4ccccc4)N=C3C)cc2OC)c1 | 43%*
CC1(C)NC(=O)N(CC(O)COc2cccc(OCC(O)CN3C(=O)NC(C)(C)C3=O)c2)C1=O (stereo not given) | i
COc1cccc(C2C(C#N)=C(N)Oc3n[nH]c(-c4ccc5c(c4)OCO5)c32)c1 (stereo not given) | i
O=C(Nc1ccccc1)c1cc2ccccc2oc1=Nc1cccc(F)c1 | i
CC(=O)c1ccc(NC(=O)c2ccccc2F)cc1 | i
Cc1cc(C)c(NC(=O)COc2ccc(C)c(C)c2)c(C)c1 | i
